High-throughput results (PubChem BioAssay)
Most compounds without a hit are left out; they make up all but 14% or so of the library.
LmPK inhibitor: inhibitors of Leishmania mexicana pyruvate kinase | Q27686 | purified LmPK, Kinase-Glo ATP luminescence, 1 h | Potency, µM (top dose mostly 57.5 µM), usual class: inhibitors | actives 0.37% (n = 290,000)
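Purified LmPK (0.1 nM) converted ADP (0.1 mM) to ATP with PEP (0.5 mM) in imidazole buffer pH 7.2 with KCl and MgCl2, 1 h at room temperature. ATP was read by Kinase-Glo luminescence; data normalized to uninhibited and no-enzyme controls.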
NS1 function inh: inhibitors of influenza NS1 protein function | Potency, µM (highest dose often 46.1 µM) | actives 0.4% (n = 270,000) | AID 2326; calls by dose curve; note: actives are rising curves; nearly all actives have a fitted effect of over 50% in size
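OD600 was taken as the measure of yeast growth restored by compound in an NS1-expressing S. cerevisiae strain. Cells had been washed out of glucose medium and diluted 1:100 into galactose -URA medium, pH 6.0.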
Shiga toxin inh: Shiga toxin inhibition. Vero cells, Shiga toxin protein synthesis inhibition reporter. inhibition, % at 38.7 µM. actives 9.2% (n = 290,000); in the data active = inhibition mostly above about 28%, no sharp cut-off; inactive = mostly below about 43%
FBPA Giardia inh: blocks Giardia fructose-bisphosphate aldolase activity | A8B2U2 | purified Giardia FBPA | Potency, µM (series often up to 59.6 µM), most hits filed as inhibitors | actives 0.71% (n = 290,000); note: nearly all actives have a fitted effect of over 55% in size
Target sequence (A8B2U2 whole entry, looked up): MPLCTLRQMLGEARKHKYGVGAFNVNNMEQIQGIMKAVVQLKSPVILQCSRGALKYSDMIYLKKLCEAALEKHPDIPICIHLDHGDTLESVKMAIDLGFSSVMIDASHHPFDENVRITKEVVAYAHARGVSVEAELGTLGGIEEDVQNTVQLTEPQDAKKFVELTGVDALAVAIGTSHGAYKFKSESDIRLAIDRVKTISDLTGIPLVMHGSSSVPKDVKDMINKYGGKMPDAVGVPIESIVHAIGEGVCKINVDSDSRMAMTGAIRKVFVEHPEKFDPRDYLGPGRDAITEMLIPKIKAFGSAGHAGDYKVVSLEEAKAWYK
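Giardia FBPA (40 nM reagent) was preincubated 10 min at RT with compound (up to 57.5 uM final), then substrate plus GAPDH/TPI/NAD/arsenate coupling system with diaphorase/resazurin was added; resorufin fluorescence (525/598 nm) was read after 20 min.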
Cycloheximide cs: affects cycloheximide protein synthesis inhibition readout, counter-screen. AID 2314. cell reporter, cycloheximide protein synthesis inhibition counterscreen. actives 12% (n = 300,000). max response, %; in the data active = max response mostly above about 13%, no sharp cut-off; inactive = mostly below about 14%; note: read at 38.3 µM for the half of the compounds with a filed dose
Large screens that a line does not name were inactive. Unless noted, calls come from the whole dose curve; as a rule, active = well fitted curve in the direction sought with a large enough effect; inconclusive = small, poorly fitted or top-dose-only effect, or another doubt; inactive = no such curve, though single readings can be large; an effect the other way counts as inactive or inconclusive.

Cc1cnc(C(=O)Nc2ccc(OC(F)(F)F)cc2)cn1	Shiga toxin inh 48, Cycloheximide cs 27
C/C(=N\NC(=O)c1ccc(F)cc1)c1cccc(NC(=O)c2ccco2)c1	none
Cc1ccc(N2CCC(N3CCN(C)C(CCO)C3)CC2)cc1 (centres undefined)	none
COc1cc(C(=O)O[C@@H]2CC3CC[C@]2(C)C3(C)C)ccc1O	Shiga toxin inh 29.1 (no result: LmPK inhibitor, NS1 function inh)
COc1ccc(CCN(C)C(=O)c2c(C)nn(-c3ccccc3)c2C)cc1OC	none (no result: FBPA Giardia inh)
CCCCC(=O)Nc1ccc(C(=O)NCCc2ccccc2)cc1	Cycloheximide cs 31
CC1=C(n2nnc([N+](=O)[O-])n2)C(c2cccnc2)C(C#N)=C(N)O1 (centres undefined)	FBPA Giardia inh 5µM
Nc1ccccc1-c1nnc2n1CCCCC2	none
Cc1cc(N)n2ncc(-c3ccc(Cl)cc3)c2n1	Shiga toxin inh 48.6, Cycloheximide cs 21.9
COc1ccc(/C=C/C(=O)NCCSCc2ccco2)cc1	Cycloheximide cs 17
CCN(CC)C(=O)CSc1nc2cccnc2n1-c1ccccc1OC	none
O=C(COc1cccc2c1CCN(Cc1ccc(Br)cc1)C2=O)NCc1ccco1	Cycloheximide cs 29
Oc1ccccc1-c1cc(C(F)(F)C(F)F)[nH]n1	Shiga toxin inh 28, Cycloheximide cs 22
Cc1ccc(Cn2ccc(NC(=O)c3nn(C)cc3Cl)n2)cc1	Shiga toxin inh 91.6, Cycloheximide cs 38.5
O=C(N/N=C/c1ccc2nccnc2c1)c1ccccc1O	Cycloheximide cs 15
COC(=O)c1ccc(-c2ccc(/C=N/NC(=O)Cc3nnc(N)s3)o2)cc1	Cycloheximide cs 24
CCCn1c(NC(=O)c2ccccc2)nc2ccccc21	FBPA Giardia inh inconclusive
COc1ccc(C(=O)NCC(=O)N2CCCCC2)cc1OC	none (no result: NS1 function inh)
CCCS(=O)(=O)c1nc(S(=O)(=O)c2ccc(C)cc2)c(N2CCC(C(N)=O)CC2)s1	none
O=C1[C@H]2[C@H]3[C@H](O)[C@H](O)C/C(=N/OCc4ccccc4)[C@H]3CC[C@@H]2C(=O)N1c1cccc(Oc2ccccc2)c1	none (no result: LmPK inhibitor, NS1 function inh, Shiga toxin inh, Cycloheximide cs)
CS(=O)(=O)N1CCc2ccc(NC(=O)C3CCCO3)cc2C1 (centres undefined)	none (no result: FBPA Giardia inh)
O=C(/C=C/c1ccc(Cl)c(Cl)c1)NC1=NCCS1	Shiga toxin inh 79, Cycloheximide cs 35
Cc1nc(-c2ccc(C(=O)Nc3cc(S(N)(=O)=O)ccc3C)cc2)cs1	Shiga toxin inh 55.9, Cycloheximide cs 13.7
COc1cccc(N2CCN(c3ccc4nnc(CCC(=O)Nc5ccccn5)n4n3)CC2)c1	none
CC1CCCN(S(=O)(=O)c2ccc3c(c2)c(=O)nc2ccccn23)C1 (centres undefined)	none
O=C(c1cc2c(s1)CCCC2)n1cccn1	Cycloheximide cs 18
Cc1[nH]n(-c2ccc([N+](=O)[O-])cc2)c(=O)c1C=NCCc1ccc(S(N)(=O)=O)cc1	none (no result: NS1 function inh)
O=C(c1ccc2ccccc2c1)N1CCc2ccccc21	Cycloheximide cs 37.0
O=[N+]([O-])c1ccc(O)c(Nc2ncnc3ccccc23)c1	Cycloheximide cs 16.9
COc1ccc(C)cc1S(=O)(=O)Nc1cccnc1	none
Cc1ncc(CO)c(/C=N/N=C/c2ccccc2O)c1O	Cycloheximide cs 16
CCOc1ccc(/C(O)=C2/C(=O)C(=O)N(CCCN3CCOCC3)C2c2ccc(F)cc2)cc1C (centres undefined)	none
CC(C)c1nc2cc(C(=O)N(C)C3CCOCC3)ccc2o1	Shiga toxin inh 42, Cycloheximide cs 37 (no result: FBPA Giardia inh)
CCc1cccc(OCCCn2ccnc2)c1	FBPA Giardia inh inconclusive
Cc1ccc(NC(=O)C2CCN(C(=O)[C@@H]3Cc4ccccc4CN3)CC2)c(C)c1	Cycloheximide cs 14
CC1=CC(=O)C(C(C)C)=C/C1=C(\c1cc(C(C)C)c(OP(=O)(O)O)cc1C)c1ccccc1C(=O)O	none
NC(=O)c1sc2nc3c(cc2c1N)CCCCCC3	Shiga toxin inh 52, Cycloheximide cs 31
COC(=O)c1ccc(C)c(NS(=O)(=O)c2cn(C)nc2C)c1	none (no result: FBPA Giardia inh)
c1cc(OCCCN2CCCCC2)ccc1CN1CCCCC1	none
COc1ccc(OCc2cc(C(=O)N3CCN(CC4CC4)CC3)no2)c(Cl)c1	Shiga toxin inh 54.9, Cycloheximide cs 52.4
O=C(Nc1ccc2ccccc2n1)c1ccccc1Cl	LmPK inhibitor inconclusive, Shiga toxin inh 56, Cycloheximide cs 39
CCc1cc2c(=O)c(-c3ccc4c(c3)OCCO4)coc2cc1OC(=O)c1ccco1	Shiga toxin inh 93, Cycloheximide cs 38
COc1ccc(/C(C#N)=C/c2ccccn2)cc1	LmPK inhibitor 8.91µM, Shiga toxin inh 110.2, Cycloheximide cs 59.6
COc1cc(CNCc2ccc(Br)cc2)cc(OC)c1	FBPA Giardia inh inconclusive
c1ccc(Cn2ccc(-c3cnc(-c4ccccc4)s3)n2)cc1	Shiga toxin inh 108.5, Cycloheximide cs 40.8
CC(=O)c1cccc(S(=O)(=O)NC2CCSc3ccccc32)c1 (centres undefined)	none
Cn1cccc1/C=C1\SC(=Nc2cccc(O)c2)NC1=O	Shiga toxin inh 99.6, Cycloheximide cs 40.3
O=C(Nc1ccc(O)cc1)c1ccc(NC(=O)C2CCCO2)cc1 (centres undefined)	none (no result: FBPA Giardia inh)
N#CCSc1nc2ccccc2c2nc3ccccc3n12	Shiga toxin inh active
COc1cccc(NC(=O)c2ccc(CN3CCN(c4ccccc4)CC3)cc2)c1	Shiga toxin inh 27, Cycloheximide cs 17
CCc1c(C(=O)NNC(=O)Nc2ccc3c(c2)OCO3)csc1C	Cycloheximide cs 38 (no result: FBPA Giardia inh)
COc1cccc(NC(=S)NN2C(C)CCCC2C)c1 (centres undefined)	none
COc1ccc(-c2nsc3c(SCc4ccccc4)ncnc23)cc1	Shiga toxin inh active, Cycloheximide cs 20
O=C(CCSc1nccn1Cc1ccccc1)N1CCOCC1	Shiga toxin inh active, Cycloheximide cs 19
Cc1cccc(NC(=O)CCCc2ccccc2)c1C	Shiga toxin inh 32, Cycloheximide cs 23
O=C(NCc1ccc(F)cc1)c1cc2ccccn2n1	Cycloheximide cs 24.3
O=S(=O)(c1ccc(Cl)c(C(F)(F)F)c1)N1CCN(CC(O)COCC2CCCO2)CC1 (centres undefined)	FBPA Giardia inh inconclusive, Cycloheximide cs 32.4
O=C(CCS(=O)(=O)c1ccccc1)Nc1nc2cc3c(cc2s1)OCCO3	Shiga toxin inh 90.3, Cycloheximide cs 44.8
CC(=O)OC[C@@H]1O[C@@H](O/N=C2/C[C@@H](O)[C@@H](O)[C@@H]3[C@@H]4C(=O)N(Cc5ccccc5)C(=O)[C@H]4CC[C@@H]23)[C@H](OC(C)=O)[C@H](OC(C)=O)[C@@H]1OC(C)=O	none (no result: LmPK inhibitor, NS1 function inh, Shiga toxin inh, Cycloheximide cs)
COc1cccc(Cn2c(=O)c(-c3cccs3)nc3cnc(OCc4ccccc4)nc32)c1	none (no result: LmPK inhibitor, NS1 function inh, Shiga toxin inh, Cycloheximide cs)
c1ccc2oc(NC3=NCN(CC4CCCO4)CN3)nc2c1 (centres undefined)	Shiga toxin inh 81.4, Cycloheximide cs 28.7
CC(CCc1ccccc1)NC(=O)C1CCCN(C(=O)c2cc3sccc3n2C)C1 (centres undefined)	none
CC(NCc1ccc(OCC(N)=O)cc1)C12CC3CC(CC(C3)C1)C2 (centres undefined)	FBPA Giardia inh inconclusive
O=C(c1cc(COc2ccc(F)cc2Cl)on1)N1CCC(c2ccncc2)CC1	none
COC(=O)C1=C[C@@H](C(=O)OC)[C@@H]2C3=C(C(=O)[C@@]2(CC(C)C)NC(=O)c2ccccc2)[C@H](C)n2c(=O)n(-c4ccccc4)c(=O)n2[C@@H]3C1	none (no result: LmPK inhibitor, NS1 function inh)
Cn1c(NC(=O)C[n+]2cc(-c3ccc(F)cc3)n3c2CCC3)cc(=O)n(C)c1=O	none
CNS(=O)(=O)c1ccc(NC(=O)c2csc(C)c2)cc1	Shiga toxin inh 36, Cycloheximide cs 23 (no result: FBPA Giardia inh)
O=C(Nc1cccc(NC(=O)c2ccc(Cl)cc2)n1)c1ccc(Cl)cc1	none (no result: FBPA Giardia inh)
